# High-throughput results (PubChem)
# EBV LMP1 NFkB – EBV LMP1-driven NF-kappaB luciferase reporter inhibitors, primary screen, cell-based, luminescence, single point | LMP1-induced NF-kappaB luciferase reporter cells | inhibition, % at 12.5 µM | 0.69% of 350,000 active | AID 504558, 2011; in the data active means inhibition above about 41%; inconclusive means no clear call, values can overlap the other calls
# TWEAK Fn14 block – inhibitors of TWEAK-Fn14 signaling, primary screen, luciferase reporter cells, uHTS; TWEAK-stimulated Fn14 reporter cells, luciferase luminescence, 8 h; inhibition, % at 10 µM; 2% of 360,000 active; AID 1159606, 2016; in the data active means inhibition above about 50%
# aDG glyco act – activators of alpha-DG glycosylation, primary screen, uHTS, Pro5-aDG cells, AlphaScreen. alpha-DG glycosylation AlphaScreen (IIH6); 0% Pro5, 100% B10-LARGE cell signal. activation, % at 10 µM. 0.22% of 360,000 active. AID 624168, 2012;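 active means activation of at least 8% versus controls, or a plate z-score of at least 8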;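 further: Pro5 are CHO cells carrying HIG-tagged alpha-DG that lacks glycosylation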
# LGR2 inh – inhibitors of bursicon-induced LGR2 CRE-luciferase signal, primary screen, cell-based, HEK293, CRE-luciferase reporter, bursicon stimulation. Drosophila bursicon receptor LGR2 (rickets). bursicon-stimulated, 4 h. inhibition, % at 9.99 µM. 0.35% of 380,000 active. AID 720647, 2013;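 active means drop in luminescence signal, shown as inhibition above about 50% in the replicate tests, limit read from the data, passing the limit was not always enough; inconclusive means probably only some replicates passing the limit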;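 further: agonist challenge used bursicon conditioned medium at about half maximal strength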
# HSP90 inh – HSP90 inhibitors, primary screen, cell lysate, luminescence | 0.91% of 290,000 active | Heat shock protein HSP 90 (rabbit reticulocyte lysate; luciferase refolding) | AID 1789, 2009 | Rabbit reticulocyte lysate, luciferase refolding luminescence, 3 h | inhibition, % at 5.6 µM;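 active means inhibition above the screen-wide mean plus 3 SD, computed separately per campaign, cut at about 16% in these data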;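 further: inhibitors lower the luminescence because luciferase stays unfolded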
# TROY NFkB inh – inhibitors of TROY-driven NF-kB signaling, primary screen, Q293 LMP1-TROYcd cells, NF-kB luciferase, uHTS; Q293 LMP1-TROYcd NF-kB luciferase reporter, 4 h; inhibition, % at 10 µM; 0.98% of 360,000 active;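 active means compounds whose plate-normalised and pattern-corrected inhibition of the luciferase reporter signal at the single screening dose is 50% or more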
# HSP90 inh confirm – HSP90 inhibitors, confirmation, cell lysate, luminescence; rabbit reticulocyte lysate, luciferase refolding luminescence, 3 h; shares compounds with HSP90 inh; inhibition, % at 5.9 µM; AID 1846, 2009; 64% of 2,300 active; in the data active means inhibition above about 18%
# luciferase ctr – firefly luciferase inhibitors, HSP90 counter-screen, confirmation, artefact control for HSP90 inhibitor project, biochemical, luminescence, triplicate. shares compounds with HSP90 inh. purified native firefly luciferase. inhibition, % at 5.9 µM. 48% of 2,300 active. AID 1847, 2009;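 active means inhibition above the mean inhibition of all tested sample wells plus 3 SD, cut at about 10% in these data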
# Target sequence (P08659 whole entry, looked up): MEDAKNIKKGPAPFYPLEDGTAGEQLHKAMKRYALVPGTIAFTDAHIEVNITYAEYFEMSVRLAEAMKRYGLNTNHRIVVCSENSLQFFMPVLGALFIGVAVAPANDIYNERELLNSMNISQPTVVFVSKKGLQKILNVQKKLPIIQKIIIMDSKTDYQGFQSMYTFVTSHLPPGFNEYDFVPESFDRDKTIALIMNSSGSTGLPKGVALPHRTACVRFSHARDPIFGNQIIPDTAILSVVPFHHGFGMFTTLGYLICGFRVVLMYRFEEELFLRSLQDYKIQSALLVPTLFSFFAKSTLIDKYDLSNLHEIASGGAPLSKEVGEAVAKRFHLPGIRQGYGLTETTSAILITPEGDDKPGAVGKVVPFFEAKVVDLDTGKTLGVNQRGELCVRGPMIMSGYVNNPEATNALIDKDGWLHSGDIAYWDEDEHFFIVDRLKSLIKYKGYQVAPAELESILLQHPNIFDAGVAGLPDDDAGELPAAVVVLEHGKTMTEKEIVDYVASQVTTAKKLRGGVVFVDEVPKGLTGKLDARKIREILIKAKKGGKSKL
# A number is an active result; i = inactive; ? = inconclusive; nt = no result given. A selection: hits, their analogues and other compounds. The true share with any hit is near 2.6%.
SMILES,EBV LMP1 NFkB,TWEAK Fn14 block,aDG glyco act,LGR2 inh,HSP90 inh,TROY NFkB inh,HSP90 inh confirm,luciferase ctr
Cc1cc(NC(=O)c2ccc3c(c2)OCCO3)no1,60,77,i,nt,27,i,58,49
CCN(CC)C(=O)Oc1ccc(Cl)c2cccnc12,i,i,i,i,i,i,nt,nt
C[C@@H]1CN([C@@H](C)CO)C(=O)c2cc(NS(=O)(=O)c3cn(C)cn3)ccc2O[C@@H]1CN(C)Cc1ccc(C(=O)O)cc1,nt,nt,nt,i,nt,nt,nt,nt
CCCCn1c(N)c(N(CCOC)C(=O)CCNC(=O)NC23CC4CC(CC(C4)C2)C3)c(=O)[nH]c1=O,i,i,i,i,nt,i,nt,nt
O=C(Nc1ncccc1O)c1ccc(OCC2CCCO2)cc1 (configuration not stated),76,i,i,i,24,i,44,20
O=C(NCc1ccccc1)c1cccc(COc2ccc3c(c2)CCC3)c1,58,i,i,i,36,i,45,45
O=c1[nH]c2ccccc2nc1/C=C(\O)C1CC1,i,i,i,i,i,i,nt,nt
CN1C(=O)Nc2cccc3cccc1c23,i,i,i,i,21,i,i,i
CN(C)c1ccc(NC(=O)c2cn(-c3ccccc3)nc2-c2cccs2)cc1,i,i,i,nt,i,i,nt,nt
Cc1ccc(S(=O)(=O)N[C@H]2C=C[C@H](CC(=O)NCc3ccc(Cl)c(Cl)c3)O[C@@H]2CO)cc1,nt,nt,nt,i,nt,nt,nt,nt
CCOc1ccc(C(=O)Nc2cc(C)ccn2)cc1,53,77,i,65,50,i,75,58
Cc1cccc(NC(=O)c2ccc3c(Cl)c4c(nc3c2)CCCC4)n1,i,63,i,i,17,71,58,47
Cc1ccc(C(=O)Nc2ccc3c(c2)OCO3)cc1,i,53,i,nt,66,i,52,38
CC(C)c1ccc2oc(-c3cc(N)ccc3O)nc2c1,i,81,i,nt,46,69,80,79
COc1ccc(CCNC(=O)Cc2cc(OC)c(OC)cc2Br)cc1OC,i,i,i,i,34,i,i,i
CC(C)CN1C(=O)NC(NC(=O)c2ccco2)(C(F)(F)F)C1=O (configuration not stated),i,i,i,nt,27,i,i,i
Cc1ccc(C2/C(=C(\O)c3cnn(-c4ccccc4)c3C)C(=O)C(=O)N2CCN(C)C)o1 (configuration not stated),i,i,i,nt,i,i,nt,nt
CCCN(C)C[C@H]1Oc2cc(-c3ccc(C)cc3)ccc2S(=O)(=O)N([C@@H](C)CO)C[C@H]1C,nt,nt,nt,i,nt,nt,nt,nt
CCCn1c(C)cc(C(=O)COC(=O)c2nccnc2N)c1C,i,72,i,i,25,56,40,57
Cc1nn(-c2ccccc2)c(N)c1-c1ccccc1,i,i,i,i,i,i,nt,nt
O=C(c1ccc([N+](=O)[O-])cc1)N1CCN(C(=O)c2ccco2)CC1,i,i,i,i,21,i,i,i
COc1cccc(Cn2cccc(NC(=O)NCc3ccccc3)c2=O)c1,i,i,i,i,18,i,i,i
C[C@H](CO)N1C[C@H](C)[C@H](CN(C)C(=O)Nc2ccccc2)Oc2c(NC(=O)Nc3ccccc3)cccc2C1=O,nt,nt,nt,i,nt,nt,nt,nt
CCOc1ccc(C(=O)Nc2ccc3c(c2)OCCO3)cc1,i,i,i,i,22,i,37,16
Cc1ccc2nc(NNC(=O)c3ccc4c(c3)OCCO4)sc2c1,i,i,i,i,i,i,nt,nt
SMILES,EBV LMP1 NFkB,TWEAK Fn14 block,aDG glyco act,LGR2 inh,HSP90 inh,TROY NFkB inh,HSP90 inh confirm,luciferase ctr
Cc1ccc(NC2=Nc3ccccc3CS2)cc1,i,74,i,nt,26,i,48,43
O=C(O)CSc1nnc(NC(=O)c2ccc3c(c2)OCO3)s1,i,i,i,i,26,i,26,i
O=C(N/N=C/c1ccccc1[N+](=O)[O-])c1ccc2c(c1)OCCO2,i,i,i,?,22,i,58,36
COc1ccc(-c2cc(=O)c3c(O)c(OC)c(O)cc3o2)cc1,i,54,i,i,20,i,46,41
O=C(O)CCNC(=O)/C(=C/c1ccco1)NC(=O)c1ccco1,i,i,i,i,30,i,i,i
C[C@H](CO)N1C[C@H](C)[C@H](CN(C)Cc2cccc(F)c2)Oc2cc(C#CC3CC3)ccc2S1(=O)=O,nt,nt,nt,i,nt,nt,nt,nt
O=C(Nc1nc2ccccc2s1)c1ccc(OCC2CCCO2)cc1 (configuration not stated),i,93,i,i,19,78,39,33
CC1=CC2=NC(=O)/C(=C\c3cccn3CCOc3cc(C)ccc3C)C(=N)N2O1,i,i,i,i,53,i,i,i
O=C1NC(=O)/C(=C/c2cccc([N+](=O)[O-])c2)N1,i,i,i,i,i,i,nt,nt
Cc1noc(C)c1NC(=O)Nc1ccc2c(c1)C(=O)N([C@@H](C)CO)C[C@H](C)[C@@H](CN(C)S(=O)(=O)c1ccccc1)OCCCC[C@H](C)O2,nt,nt,nt,i,nt,nt,nt,nt
O=C(CC1CC1)N1CC2(C1)[C@H](c1ccccc1)[C@@H](CO)N2C(=O)C1CCOCC1,nt,nt,nt,i,nt,nt,nt,nt
N#CCCN(Cc1cccnc1)C(=S)NC(=O)c1ccco1,i,i,i,i,i,i,nt,nt
COc1ccc(/C=N/N=C2/NC(=O)CC(C(=O)O)S2)cc1 (configuration not stated),i,i,i,i,23,i,36,i
COc1ccc2c3c(n(C)c2c1)[C@@H](CO)N(C(=O)Cc1ccccc1)CC31CCN(C(=O)Cc2ccccc2)CC1,nt,nt,nt,i,nt,nt,nt,nt
COc1ccc(CN(C)C[C@H]2Oc3c(NS(=O)(=O)c4ccccc4)cccc3C(=O)N([C@@H](C)CO)C[C@@H]2C)cc1,nt,nt,nt,i,nt,nt,nt,nt
Fc1ccc(-n2nnc(-c3nccs3)n2)cc1,i,i,i,i,20,i,32,25
COc1ccc(N(CC(=O)Nc2ccc(C)cc2)S(=O)(=O)c2c(C)noc2C)cc1,i,i,i,i,i,i,nt,nt
CCN(CC)c1ccc2cc(/C(N)=N/NC(=O)c3cccs3)c(=O)oc2c1,nt,nt,nt,nt,22,nt,i,i
Clc1ccc(CSc2nc3ccncc3[nH]2)cc1,i,i,i,i,26.8,i,64.0,44.9
CCCN1[C@@H]2c3ccc(-c4cccnc4)c(=O)n3C[C@@H]2[C@@H](CO)[C@@H]1C(=O)NC1CCCC1,nt,nt,nt,i,nt,nt,nt,nt
O=C(Cc1nc2ccccc2[nH]1)c1cccc([N+](=O)[O-])c1,i,i,i,?,20,i,27,i
